Columns and labels:
Experiment in all cases: relative growth (AUC of 72 h growth curve relative to DMSO control, dAUC) (ratio); higher = more growth (less inhibition), active = hit call of the paper
Settings in all cases: 20 µM;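 active = growth AUC significantly below the DMSO wells by Dunnett test; inactive = the rest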
[1] = compound: C=CCOC(Cn1ccnc1)c1ccc(Cl)cc1Cl
How it was run: (§1)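 Isolates from Icelandic stream sediments and Silwood Park soil, along with whole sediment communities, were grown in Luria–Bertani medium to carrying capacity and diluted 1:100 into 96-well plates with each chemical at 20 µM (1% DMSO). A600 was measured hourly for 72 h, and values were averaged over three biological replicates. Relative growth (dAUC) is the spline-integrated growth-curve area over the mean of the DMSO controls.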

[2] = compound: CC(=O)CC(c1ccccc1)c1c(O)c2ccccc2oc1=O
How it was run: as §1

[3] = compound: CC1COc2ccccc2N1C(=O)C(Cl)Cl
How it was run: as §1

[4] = compound: CCCCC(CC)CN1C(=O)[C@@H]2[C@H](C1=O)[C@@H]1C=C[C@H]2C1 (mixture of isomers)
How it was run: as §1

[5] = compound: CCCCCCCCc1c(CC)nc2ncnn2c1N
How it was run: as §1

[6] = compound: CCCCOCCOCCOCc1cc2c(cc1CCC)OCO2
How it was run: as §1

[7] = compound: CCCOC(=O)NCCCN(C)C
How it was run: as §1

[8] = compound: COC(=O)c1csc(C)c1S(=O)(=O)NC(=O)n1nc(OC)n(C)c1=O
How it was run: as §1

[9] = compound: Cc1ccc(C(C)NC(=O)[C@@H](NC(=O)OC(C)C)C(C)C)cc1
How it was run: as §1

[10] = compound: Cc1nn(C)c(Oc2ccccc2)c1/C=N/OCc1ccc(C(=O)OC(C)(C)C)cc1
How it was run: as §1

[11] = compound: Cn1cc(C(=O)Nc2ccc(F)cc2-c2ccc(Cl)c(Cl)c2)c(C(F)F)n1
How it was run: as §1

[12] = compound: Cn1cc(C(=O)Nc2ccccc2-c2cc(F)c(F)c(F)c2)c(C(F)F)n1
How it was run: as §1

[13] = compound: O=C(NCc1ncc(C(F)(F)F)cc1Cl)c1c(Cl)cccc1Cl
How it was run: as §1

[14] = compound: Oc1c(Cl)cc(Cl)c(Cl)c1Cc1c(O)c(Cl)cc(Cl)c1Cl
How it was run: as §1

[15] = compound: S=C([S-])NCCNC(=S)[S-].S=C([S-])NCCNC(=S)[S-].[Mn+2].[Zn+2]
How it was run: as §1

[16] = compound: c1ccc2[nH]c(-c3cscn3)nc2c1
How it was run: as §1

Target	relative growth [1]	relative growth [2]	relative growth [3]	relative growth [4]	relative growth [5]	relative growth [6]	relative growth [7]	relative growth [8]	relative growth [9]	relative growth [10]	relative growth [11]	relative growth [12]	relative growth [13]	relative growth [14]	relative growth [15]	relative growth [16]
Aeromonas 1 (Aeromonas sp. AE235)	0.944 (inactive)	0.96 (inactive)	0.999 (inactive)	0.966 (inactive)	0.969 (inactive)	0.979 (inactive)	0.944 (inactive)	1.04 (inactive)	0.959 (inactive)	1.02 (inactive)	0.985 (inactive)	1.03 (inactive)	0.991 (inactive)	0.000683 (active)	0.955 (inactive)	0.952 (inactive)
Arthrobacter 1 (Arthrobacter humicola)	0.626 (active)	1.01 (inactive)	0.901 (inactive)	0.835 (inactive)	0.931 (inactive)	1.01 (inactive)	1.04 (inactive)	1.12 (inactive)	0.932 (inactive)	1.26 (inactive)	0.846 (inactive)	0.99 (inactive)	0.993 (inactive)	0.00912 (active)	0.994 (inactive)	0.932 (inactive)
Pseudomonas 4 (Pseudomonas peli)	0.952 (inactive)	0.978 (inactive)	0.938 (inactive)	0.959 (inactive)	0.99 (inactive)	0.961 (inactive)	0.995 (inactive)	1.03 (inactive)	0.968 (inactive)	1.01 (inactive)	0.979 (inactive)	0.992 (inactive)	0.981 (inactive)	0.00176 (active)	0.927 (inactive)	0.928 (inactive)
Community 9	0.764 (inactive)	0.985 (inactive)	1.02 (inactive)	0.846 (inactive)	1.02 (inactive)	0.906 (inactive)	1 (inactive)	1.1 (inactive)	0.905 (inactive)	0.906 (inactive)	0.839 (inactive)	1.05 (inactive)	1.03 (inactive)	0.306 (active)	1.03 (inactive)	0.911 (inactive)
Sphingomonas 2 (Sphingomonas sp.)	0.991 (inactive)	1.2 (inactive)	1.09 (inactive)	1.07 (inactive)	1.13 (inactive)	0.821 (inactive)	0.956 (inactive)	1.14 (inactive)	1.08 (inactive)	1.14 (inactive)	0.555 (active)	1.02 (inactive)	1.09 (inactive)	0.0196 (active)	0.975 (inactive)	1.02 (inactive)
Arthrobacter 2 (Arthrobacter humicola)	0.195 (active)	0.972 (inactive)	0.871 (inactive)	0.869 (inactive)	0.929 (inactive)	0.384 (active)	1.07 (inactive)	1 (inactive)	0.87 (inactive)	0.771 (inactive)	0.627 (inactive)	0.983 (inactive)	0.96 (inactive)	0.00995 (active)	0.932 (inactive)	1.19 (inactive)
Rhizobium 1 (Rhizobium herbae)	0.836 (inactive)	0.893 (inactive)	1.03 (inactive)	0.888 (inactive)	0.952 (inactive)	1.04 (inactive)	1.06 (inactive)	0.92 (inactive)	1.02 (inactive)	1.02 (inactive)	0.332 (active)	0.185 (active)	0.977 (inactive)	0.0348 (active)	1.09 (inactive)	1.14 (inactive)
Arthrobacter 3 (Arthrobacter sp.)	0.33 (active)	0.933 (inactive)	1.01 (inactive)	1.02 (inactive)	0.981 (inactive)	1.02 (inactive)	1.02 (inactive)	1.04 (inactive)	0.922 (inactive)	1 (inactive)	0.725 (inactive)	0.968 (inactive)	0.978 (inactive)	0.0157 (active)	0.821 (inactive)	0.921 (inactive)
Aeromonas 2 (Aeromonas sobria)	0.874 (inactive)	0.948 (inactive)	0.962 (inactive)	0.971 (inactive)	0.986 (inactive)	0.986 (inactive)	0.999 (inactive)	1.01 (inactive)	0.993 (inactive)	1.03 (inactive)	0.936 (inactive)	0.987 (inactive)	0.974 (inactive)	0.00514 (active)	0.907 (inactive)	0.973 (inactive)
Carnobacterium 1 (Carnobacterium gallinarum)	0.879 (inactive)	0.827 (inactive)	0.955 (inactive)	0.823 (inactive)	1.13 (inactive)	0.363 (inactive)	0.986 (inactive)	1.17 (inactive)	1.01 (inactive)	0.951 (inactive)	0.779 (inactive)	1 (inactive)	1.16 (inactive)	0.00936 (active)	0.913 (inactive)	0.908 (inactive)
Pseudomonas 1 (Pseudomonas baetica)	1.01 (inactive)	1.09 (inactive)	1.04 (inactive)	1.13 (inactive)	0.923 (inactive)	1.04 (inactive)	0.968 (inactive)	1.1 (inactive)	1.06 (inactive)	1.14 (inactive)	1.15 (inactive)	0.984 (inactive)	1.04 (inactive)	0.559 (active)	0.921 (inactive)	0.944 (inactive)
Neobacillus 1 (Neobacillus soli)	0.996 (inactive)	0.98 (inactive)	0.978 (inactive)	0.974 (inactive)	0.944 (inactive)	1.04 (inactive)	1.01 (inactive)	1.07 (inactive)	0.946 (inactive)	0.942 (inactive)	0.848 (inactive)	1.02 (inactive)	1 (inactive)	0.507 (active)	1.06 (inactive)	0.976 (inactive)
Community 6	0.861 (inactive)	0.916 (inactive)	0.942 (inactive)	0.75 (inactive)	1.02 (inactive)	0.907 (inactive)	1.02 (inactive)	1.01 (inactive)	0.928 (inactive)	0.712 (inactive)	0.852 (inactive)	1.06 (inactive)	0.966 (inactive)	0.442 (active)	1.16 (inactive)	1.01 (inactive)
Hymenobacter 1 (Hymenobacter glaciei)	0.768 (inactive)	1.08 (inactive)	0.952 (inactive)	0.932 (inactive)	1.05 (inactive)	0.845 (inactive)	1.07 (inactive)	1.08 (inactive)	0.999 (inactive)	1.06 (inactive)	0.927 (inactive)	0.91 (inactive)	1 (inactive)	0.00356 (active)	0.998 (inactive)	0.917 (inactive)
Community 8	0.913 (inactive)	1.03 (inactive)	1.03 (inactive)	0.989 (inactive)	1.07 (inactive)	0.957 (inactive)	1.03 (inactive)	1.01 (inactive)	0.972 (inactive)	1.01 (inactive)	0.943 (inactive)	1.04 (inactive)	1.02 (inactive)	0.806 (inactive)	1.13 (inactive)	0.998 (inactive)
Pseudomonas 6 (Pseudomonas sp.)	0.901 (inactive)	1.13 (inactive)	1.09 (inactive)	1.1 (inactive)	0.937 (inactive)	1.14 (inactive)	0.948 (inactive)	1.09 (inactive)	1.12 (inactive)	1.09 (inactive)	0.974 (inactive)	1.04 (inactive)	1.05 (inactive)	0.0758 (active)	0.926 (inactive)	0.884 (inactive)

Source: the supplement of paper PMC12067926
